These results are taken from PubChem BioAssay (EPA / NIEHS).

A word on the AC50: it is the concentration at which the activity in the assay is half-maximal.

Several values for one entry are separate records, joined by “and”; a condition that tells them apart may be missing. Identical values can stand only once. A structure can be active in one record and inactive in another. Activity calls are given as the source filed them. Rule for the calls: active = hit-call score of the fitted dose curve at least 0.9, where 1 is the maximum; inactive = score below 0.9.

The nature of the first assay: ATG_M_61_CIS: Attagene CIS-FACTORIAL HepG2 Assay for M61 Transcription Factor (Internal Marker) (AID 2282937). Particulars: HepG2 Attagene CIS-FACTORIAL M61 internal marker reporter; actives raise or lower the signal. In outline:
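Readout is reporter mRNA by RT-PCR, fluorescent primer extension and capillary electrophoresis, with gain or loss fitted relative to DMSO. Transfected HepG2 cells carrying endogenous-TF-driven cis reporters were exposed to chemicals for 24 hours.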
On to `O=C1O[C@H]([C@H](O)CO)C(O)=C1O`, for which the compound was called inactive.

`C/C=C/c1ccc(OC)cc1`: the outcome was inactive.

Take `CCCCCCCCCC[N+](C)(C)[O-]`: the compound was called inactive.

With `O=Cc1ccccc1C=O`, the compound was classed as inactive.

As to `CC(=O)CC(c1ccccc1)c1c(O)c2ccccc2oc1=O` (stereo not given), the outcome was inactive.

For `Cc1occc(=O)c1O`, the call was inactive.

For the compound `CC(=O)O`, the compound was called inactive.

For the compound `NC1CCCCC1`, the compound was called inactive.

As for `CCCCCCCC(=O)OC`, the compound was classed as inactive.

In the case of `CCCCCCCCCCCCCCOS(=O)(=O)O`, the call was inactive.

`CCc1cc(C2=C(C(=O)O)N(c3ccccc3C(F)(F)F)S(=O)(=O)c3ccccc32)cc2c1OCO2`: the compound was called inactive.

With `CC(C)NCC(O)c1ccc(O)c(O)c1` (stereo not given), the result was inactive.

As to `CC(N)=O`, the result was inactive.

`CCCC[C@H]1CN(CC2CCOCC2)C(=O)OC12CCN(C1(C)CCN(C(=O)c3c(C)ncnc3C)CC1)CC2`: the call was inactive.

For `Cc1ccc(-c2cc(C(F)(F)F)nn2-c2ccc(S(N)(=O)=O)cc2)cc1`, the call was inactive.

As for `N[C@@H](Cc1c[nH]c2ccccc12)C(=O)O`, the compound was called inactive.

As for `Oc1ccc(O)cc1`, the compound was classed as inactive.

For the compound `CC1(C)C(=O)NC(=O)N1CO`, the compound was classed as inactive.

For `Nc1nc(=S)c2[nH]cnc2[nH]1`, the result was inactive.

As to `C/C=C/C=C/C(=O)O`, the compound was classed as inactive.

Consider `CS(=O)(=O)c1ccc([C@@H](C[C@H]2CCC(=O)C2)C(=O)Nc2cnccn2)cc1Cl`, for which the outcome was inactive.

As to `CCN(CC)CCOc1ccc(C(=C(Cl)c2ccccc2)c2ccccc2)cc1`, the call was inactive.

`CC(=O)O[C@]1(C(C)=O)CC[C@H]2[C@@H]3C=C(Cl)C4=CC(=O)[C@@H]5C[C@@H]5[C@]4(C)[C@H]3CC[C@@]21C`: the result was inactive.

For the compound `O=C1OC(c2ccc(O)cc2)(c2ccc(O)cc2)c2ccccc21`, the result was inactive.

For `C#CC(O)C(CC)CCCC` (stereo not given), the outcome was inactive.

Turning to `CO[C@@H]1COCC[C@@H]1N[C@@H]1CC[C@@](C(=O)N2CCc3ncc(C(F)(F)F)cc3C2)(C(C)C)C1`, the compound was called inactive.

On to `CCCCCCCCCCCCCCCCO`, for which the compound was classed as inactive.

`CC(C)(O)c1ccc(CNC(=O)c2cccnc2Oc2ccc(F)cc2)cc1`: the compound was classed as inactive.

As for `CCC(C)N(C)C(=O)c1cc2ccccc2c(-c2ccccc2Cl)n1` (stereo not given), the compound was called inactive.

A further assay can be described thus: ATG_EGR_CIS: Attagene CIS-FACTORIAL HepG2 Assay for human Early Growth Response 1 (EGR1) (AID 2282938). Particulars: HepG2 Attagene CIS-FACTORIAL EGR reporter mRNA; actives raise or lower the signal. In outline: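 After 24 h compound exposure, RNA from reporter-transfected HepG2 cells was reverse-transcribed, PCR-amplified, fluorescently labelled and resolved by capillary electrophoresis. EGR1 reporter transcript changes, up or down, were fitted against DMSO, reflecting endogenous transcription-factor activity.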
`O=C1O[C@H]([C@H](O)CO)C(O)=C1O`: the compound was classed as inactive.

As for `C/C=C/c1ccc(OC)cc1`, the result was inactive.

In the case of `CCCCCCCCCC[N+](C)(C)[O-]`, the call was inactive.

For `O=Cc1ccccc1C=O`, the compound was classed as inactive.

On to `CC(=O)CC(c1ccccc1)c1c(O)c2ccccc2oc1=O` (stereo not given), for which the result was inactive.

Take `Cc1occc(=O)c1O`: the call was inactive.

On to `CC(=O)O`, for which the result was inactive.

Regarding `NC1CCCCC1`, the compound was called inactive.

`CCCCCCCC(=O)OC`: the outcome was inactive.

As to `CCCCCCCCCCCCCCOS(=O)(=O)O`, the outcome was inactive.

On to `CCc1cc(C2=C(C(=O)O)N(c3ccccc3C(F)(F)F)S(=O)(=O)c3ccccc32)cc2c1OCO2`, for which the outcome was inactive.

With `CC(C)NCC(O)c1ccc(O)c(O)c1` (stereo not given), the call was inactive.

As for `CC(N)=O`, the call was inactive.

For the compound `CCCC[C@H]1CN(CC2CCOCC2)C(=O)OC12CCN(C1(C)CCN(C(=O)c3c(C)ncnc3C)CC1)CC2`, the outcome was inactive.

For `Cc1ccc(-c2cc(C(F)(F)F)nn2-c2ccc(S(N)(=O)=O)cc2)cc1`, the result was inactive.

On to `N[C@@H](Cc1c[nH]c2ccccc12)C(=O)O`, for which the outcome was inactive.

Turning to `Oc1ccc(O)cc1`, the call was inactive.

With `CC1(C)C(=O)NC(=O)N1CO`, the outcome was inactive.

On to `Nc1nc(=S)c2[nH]cnc2[nH]1`, for which the compound was called inactive.

Take `C/C=C/C=C/C(=O)O`: the call was inactive.

With `CS(=O)(=O)c1ccc([C@@H](C[C@H]2CCC(=O)C2)C(=O)Nc2cnccn2)cc1Cl`, the compound was called inactive.

Regarding `CCN(CC)CCOc1ccc(C(=C(Cl)c2ccccc2)c2ccccc2)cc1`, the AC50 is 6.34 µM (active) and the compound was classed as inactive.

Consider `CC(=O)O[C@]1(C(C)=O)CC[C@H]2[C@@H]3C=C(Cl)C4=CC(=O)[C@@H]5C[C@@H]5[C@]4(C)[C@H]3CC[C@@]21C`, for which the concentration at half-maximal activity (AC50) was 27.9 µM (active) and 40.3 µM (active) and 100 µM (active); the call was inactive.

Regarding `O=C1OC(c2ccc(O)cc2)(c2ccc(O)cc2)c2ccccc21`, the concentration at half-maximal activity (AC50) is 20.8 µM (active).

Turning to `C#CC(O)C(CC)CCCC` (stereo not given), the call was inactive.

For `CO[C@@H]1COCC[C@@H]1N[C@@H]1CC[C@@](C(=O)N2CCc3ncc(C(F)(F)F)cc3C2)(C(C)C)C1`, the compound was classed as inactive.

Turning to `CCCCCCCCCCCCCCCCO`, the outcome was inactive.

As to `CC(C)(O)c1ccc(CNC(=O)c2cccnc2Oc2ccc(F)cc2)cc1`, the compound was classed as inactive.

In the case of `CCC(C)N(C)C(=O)c1cc2ccccc2c(-c2ccccc2Cl)n1` (stereo not given), the half-maximal activity concentration (AC50) is 62.5 µM (active).

Another assay in a line: ATG_M_19_CIS: Attagene CIS-FACTORIAL HepG2 Assay for M19 Transcription Factor (Internal Marker) (AID 2282939). Particulars: HepG2 Attagene CIS-FACTORIAL M19 internal marker reporter; actives raise or lower the signal. A digest of the protocol: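 Following a 24 h exposure, RNA from transfected HepG2 cells was reverse-transcribed, PCR-amplified with reporter-specific primers, end-labelled with 6-FAM and HpaI-digested before capillary separation. Values represent gain or loss versus DMSO.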
On to `O=C1O[C@H]([C@H](O)CO)C(O)=C1O`, for which the result was inactive.

With `C/C=C/c1ccc(OC)cc1`, the compound was called inactive.

In the case of `CCCCCCCCCC[N+](C)(C)[O-]`, the call was inactive.

For the compound `O=Cc1ccccc1C=O`, the call was inactive.

`CC(=O)CC(c1ccccc1)c1c(O)c2ccccc2oc1=O` (stereo not given): the compound was called inactive.

Consider `Cc1occc(=O)c1O`, for which the result was inactive.

For `CC(=O)O`, the call was inactive.

For the compound `NC1CCCCC1`, the outcome was inactive.

For the compound `CCCCCCCC(=O)OC`, the compound was called inactive.

`CCCCCCCCCCCCCCOS(=O)(=O)O`: the compound was classed as inactive.

For `CCc1cc(C2=C(C(=O)O)N(c3ccccc3C(F)(F)F)S(=O)(=O)c3ccccc32)cc2c1OCO2`, the compound was classed as inactive.

In the case of `CC(C)NCC(O)c1ccc(O)c(O)c1` (stereo not given), the call was inactive.

For the compound `CC(N)=O`, the call was inactive.

Consider `CCCC[C@H]1CN(CC2CCOCC2)C(=O)OC12CCN(C1(C)CCN(C(=O)c3c(C)ncnc3C)CC1)CC2`, for which the call was inactive.

Take `Cc1ccc(-c2cc(C(F)(F)F)nn2-c2ccc(S(N)(=O)=O)cc2)cc1`: the compound was classed as inactive.

`N[C@@H](Cc1c[nH]c2ccccc12)C(=O)O`: the compound was classed as inactive.

On to `Oc1ccc(O)cc1`, for which the result was inactive.

For the compound `CC1(C)C(=O)NC(=O)N1CO`, the result was inactive.

For `Nc1nc(=S)c2[nH]cnc2[nH]1`, the compound was called inactive.

Turning to `C/C=C/C=C/C(=O)O`, the result was inactive.

Consider `CS(=O)(=O)c1ccc([C@@H](C[C@H]2CCC(=O)C2)C(=O)Nc2cnccn2)cc1Cl`, for which the compound was called inactive.

`CCN(CC)CCOc1ccc(C(=C(Cl)c2ccccc2)c2ccccc2)cc1`: the compound was classed as inactive.

With `CC(=O)O[C@]1(C(C)=O)CC[C@H]2[C@@H]3C=C(Cl)C4=CC(=O)[C@@H]5C[C@@H]5[C@]4(C)[C@H]3CC[C@@]21C`, the AC50 was 180 µM (active) and the outcome was inactive.

Turning to `O=C1OC(c2ccc(O)cc2)(c2ccc(O)cc2)c2ccccc21`, the compound was classed as inactive.

With `C#CC(O)C(CC)CCCC` (stereo not given), the result was inactive.

With `CO[C@@H]1COCC[C@@H]1N[C@@H]1CC[C@@](C(=O)N2CCc3ncc(C(F)(F)F)cc3C2)(C(C)C)C1`, the compound was classed as inactive.

For the compound `CCCCCCCCCCCCCCCCO`, the result was inactive.

Turning to `CC(C)(O)c1ccc(CNC(=O)c2cccnc2Oc2ccc(F)cc2)cc1`, the result was inactive.

For `CCC(C)N(C)C(=O)c1cc2ccccc2c(-c2ccccc2Cl)n1` (stereo not given), the outcome was inactive.
